Outcome data for 40 compounds are collected here from PubChem BioAssay (EPA / NIEHS).

The structures appear in SMILES notation. Results filed as inconclusive are left out. Active and inactive are the calls of the source. The calls were made as follows: active = hit-call score of the fitted dose curve at least 0.9, where 1 is the maximum; inconclusive = response in the unintended direction; inactive = score below 0.9.

The experiment is described as follows: TOX21_p53_BLA_p4_viability: Viability Assessment in the Tox21 HCT-116 p53 Agonism Beta-lactamase Assay, Phase 4 (AID 2283597).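 Also: hits lower the luminescence signal meaning cytotoxicity.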 An excerpt: TOX21_p53_BLA_p4 is a cell-based, single-readout assay that uses HCT116, a human intestinal cell line, […] in a 1536-well plate.TOX21_p53_BLA_p4_viability is an assay readout measuring cellular ATP content and detected with CellTiter-Glo Luciferase-coupled ATP quantitation.TOX21_p53_BLA_p4_viability used a type of viability reporter where loss-of-signal activity can be used to understand changes in the cell viability. Furthermore, this assay endpoint can be referred to as a secondary readout, because this assay has produced multiple assay endpoints where this one serves a viability function. To generalize the intended target to other relatable targets, this assay endpoint is annotated to the cell cycle intended target family, where the subfamily is cytotoxicity.
Thawing Method: Place 14 mL of pre-warmed thaw medium into a 15 mL of conical tub. Remove the vial of cells to be thawed from liquid nitrogen and thaw rapidly by placing at 37C in a water bath with gentle agitation for 1-2 minutes. Decontaminate the vial by wiping with 70% ethanol before opening in a biological safety cabinet. Transfer the vial contents drop-wise into 14 mL of thaw medium in a sterile 15-mL conical tub. Centrifuge cells at 900 rpm for 4 minutes and resuspend in thaw medium. Transfer contents to the T75 tissue culture flask containing Thaw Medium and place flask in a humidified 37C/5% CO2 incubator. Switch to growth medium at first passage.Propagation Method: Aspirate medium, rinse once in DPBS, add 0.25% Trypsin/EDTA and swirl to coat the cell evenly. Add an equal volume of Growth Medium to inactivate Trypsin after 2-3 minutes incubation at 37C. Centrifuge cells at 900 rpm for 4 minutes and resuspend in growth medium. Cell should be passage or fed at least twice a week.Assay Protocol: Harvest cells from culture in growth medium and resuspend in assay medium. 2.2 Dispense 4000 cells/5 uL/well into 1536-well black/clear bottom plates using a Multidrop dispenser. After the cells were incubated at 37C for 5 hours, 23 nL of compounds dissolved in DMSO were transferred to the assay plate by a PinTool resulting in a 217-fold dilution. Incubate the plates for 16 hours at 37C, 5% CO2. Add 1 uL of 6X LiveBLAzer FRET B/G (CCF4-AM) Substrate Mixture to each well using a BioRAPTR dispenser and incubate the plates at room temperature for 2 hours. Measure fluorescence intensity at 460 and 530 nm emission and 405 nm excitation by an Envision detector. Data is expressed as the ratio of 460nm/530nm emissions. Add 4 uL of Cell-titer Glo to each well using BioRAPTR and incubate the plates at room temperature for […]. For cell viability readout that measures cytotoxicity, 4 ul/well of CellTiter-Glo reagent was added into the assay plates using a Flying Reagent Dispenser. After 30 min incubation at room temperature, the luminescence intensity in the plates was measured using a ViewLux plate reader.
In the case of `Cc1ccc(C(C)(C)c2ccc(C)cc2)cc1`, the compound was classed as inactive.
For the compound `CN1CCCC(CC2c3ccccc3Sc3ccccc32)C1` (stereo not given), the call was inactive.
The value for `C[C@]12CC[C@@H]3c4ccc(O)cc4CC[C@H]3[C@@H]1CC[C@@H]2OP(=O)(O)O` was “inactive”; that for `CC(=O)Oc1cc(C(C)C)c(OCCN(C)C)cc1C` was “inactive”; that for `NCC1CCC(C(=O)Oc2ccc(CCC(=O)O)cc2)CC1` (stereo not given) was “inactive”.
Regarding `C[C@](N)(Cc1ccc(O)cc1)C(=O)O`, the call was inactive.
Then `CC#CCC(C)[C@H](O)/C=C/[C@@H]1[C@H]2C/C(=C/CCCC(=O)O)C[C@H]2C[C@H]1O` (stereo not given in full), with “inactive”; and `CN(C)CCCOc1nn(Cc2ccccc2)c2ccccc12`, with “inactive”; and `CC(=O)[C@@]1(O)CC[C@H]2[C@@H]3C=C(Cl)C4=CC(=O)[C@@H]5C[C@@H]5[C@]4(C)[C@H]3CC[C@@]21C`, with “inactive”.
Then `CC(=O)Nc1cccc(N)c1`, with “inactive”; and `CCCCOC(=O)C(=O)Nc1cccc(-c2nn[nH]n2)c1`, with “inactive”.
As to `Cc1ccnc2c1NC(=O)c1cccnc1N2C1CC1`, the outcome was inactive.
The value for `O=C(NNCS(=O)(=O)O)c1ccncc1` was “inactive”.
As to `CC(Cc1cccc(C(F)(F)F)c1)NCCOC(=O)c1ccccc1` (stereo not given), the call was inactive.
Then `C[n+]1ccn(Cc2ccccc2)c1`, with “inactive”; and `O=C(O)CCS`, with “inactive”.
With `Nc1nc(CC(=O)O)cs1`, the outcome was inactive.
Then `C#CCN[C@@H]1CCc2ccccc21`, with “inactive”; and `CC(C)(C)C(=O)NCCCC(=O)O`, with “inactive”.
Then `NS(=O)(=O)c1ccc(C(=O)O)cc1`, with “inactive”; and `[Cl-].[Cl-].[NH-]CC[NH-].[Pt+4]`, with “inactive”.
The value for `CCc1ccc(Br)cc1` was “inactive”; that for `O=C1CCCc2ccccc21` was “inactive”.
Consider `CC(C)(C)NCCO`, for which the call was inactive.
Then `CCCCOCCCC`, with “inactive”; and `CN(CC(=O)N1CCOCC1)Cc1c(Cl)cccc1NC(=O)c1ccccc1`, with “inactive”.
Then `OC(CCCN1CCCCC1)(c1ccccc1)c1ccccc1`, with “inactive”; and `CCCCCCCCCCCCCCBr`, with “inactive”.
The value for `CCCCCCCCCCCCOCCCN` was “inactive”; that for `NC(=O)Oc1ccc(Cc2ccccc2)cc1` was “inactive”.
As for `NC(=O)Nc1nc2ccccc2[nH]1`, the result was inactive.
The value for `Cc1ccccc1N1C(=O)c2cc(S(N)(=O)=O)c(Cl)cc2NC1C` (stereo not given) was “inactive”; that for `CCCCNc1c(C(=O)OCC)c(C)nc2c1cnn2CC` was “inactive”; that for `O=C(N=NC(=O)OCc1ccccc1)OCc1ccccc1` was “inactive”.
The value for `Cc1ccc(C(=O)Nc2ccc(S(=O)(=O)O)c3cc(S(=O)(=O)O)cc(S(=O)(=O)O)c23)cc1NC(=O)c1cccc(NC(=O)Nc2cccc(C(=O)Nc3cc(C(=O)Nc4ccc(S(=O)(=O)O)c5cc(S(=O)(=O)O)cc(S(=O)(=O)O)c45)ccc3C)c2)c1` was “inactive”; that for `CCNC(=O)[C@@H]1CCCN1C(=O)[C@H](CCCN=C(N)N)NC(=O)[C@H](CC(C)C)NC(=O)[C@@H](CC(C)C)NC(=O)[C@H](Cc1ccc(O)cc1)NC(=O)[C@H](CO)NC(=O)[C@H](Cc1c[nH]c2ccccc12)NC(=O)[C@H](Cc1cnc[nH]1)NC(=O)[C@@H]1CCC(=O)N1` was “inactive”; that for `CN(C)c1ccc(SC#N)cc1` was “inactive”.
As for `Cc1ccc(O)c(N)c1`, the outcome was inactive.
As to `COCc1ccc(COC)cc1`, the compound was classed as inactive.
`NCCCC(=O)O`: the result was inactive.
